Assay results from PubChem BioAssay (EPA / NIEHS).
Values joined by “and” are separate entries in the source; they are usually repeats but may differ in a detail not shown here. Equal values may be shown once. Records with an inconclusive call do not appear. Where a structure was tested more than once in an assay, its records may differ in their call. Active and inactive are the calls of the source. How the source made its calls, unless noted: active means hit-call score of the fitted dose curve at least 0.9, where 1 is the maximum; inactive means score below 0.9.

Tests used:
[1] = CCTE_Shafer_MEA_dev_bursting_electrodes_number: CCTE's Neural Network Formation Assay for Number of Bursting Electrodes, Shafer Lab (AID 2284043; active means hit-call score of the fitted dose curve at least 0.9, where 1 is the maximum;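 on AC50: potency is for loss of bursting electrodes relative to DMSO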)
Summary of the method: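 Primary rat cortical neurons were cultured on PEI-coated 48-well MEA plates (16 electrodes/well) and exposed from plating through day 12, with compound renewed at feeds on DIV 5 and 9. Electrodes bursting ≥1 per 2 min were counted on DIV 5, 7, 9, 12; trapezoidal AUC taken.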

[2] = CCTE_Shafer_MEA_dev_per_burst_interspike_interval: CCTE's Neural Network Formation Assay for Burst Interspike Interval, Shafer Lab (AID 2284044);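 further: mean spike spacing inside bursts as AUC over recordings on days 5 7 9 12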;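 on AC50: potency for a decrease of within-burst interspike interval below DMSO level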
Summary of the method: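 Primary rat cortical neurons on 48-well MEA plates, exposed from day 0 through day 12, treatment renewed at DIV 5 and 9. Within-burst interspike interval recorded days 5, 7, 9, 12, well-averaged, summarised as AUC; negative fit versus DMSO.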

[3] = CCTE_Shafer_MEA_dev_burst_duration_mean: CCTE's Neural Network Formation Assay for Mean Burst Duration, Shafer Lab (AID 2284045);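 on AC50: curve fitted for loss meaning shorter burst duration than DMSO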
Summary of the method: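 Primary rat cortical neurons on PEI-coated 16-electrode MEA wells, exposed from plating through day 12 with compound renewed at DIV 5 and 9; spontaneous activity recorded days 5, 7, 9, 12. Well-mean burst duration collapsed as trapezoidal AUC, fitted for loss versus DMSO.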

[4] = CCTE_Shafer_MEA_dev_interburst_interval_mean: CCTE's Neural Network Formation Assay for Mean Interburst Interval, Shafer Lab (AID 2284046);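 further: well-mean interburst interval of bursting electrodes as AUC over four recording days; curve fitted for decrease in interburst interval relative to DMSO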
Summary of the method: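 Developing rat cortical networks on 48-well MEAs receive compound from the day of plating. Burst intervals from each active electrode are averaged per well, and AUC over the recording days is fitted in the negative direction against DMSO.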

[5] = CCTE_Shafer_MEA_dev_inter_network_spike_interval_mean: CCTE's Neural Network Formation Assay for Mean Inter-network Spike Interval, Shafer Lab (AID 2284047);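 on AC50: potency for a decrease in mean inter-network spike interval below DMSO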
Summary of the method: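 Rat cortical cultures, 1.5 x 10^5 cells/well on 48-well MEA plates; continuous exposure days 0–12, medium and compound refreshed DIV 5, 9. Mean time between consecutive network-spike peaks; AUC across DIV 5/7/9/12; DMSO baseline, negative fitting direction.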

[6] = CCTE_Shafer_MEA_dev_network_spike_number: CCTE's Neural Network Formation Assay for Number of Network Spikes, Shafer Lab (AID 2284048);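 further: synchronized bursts across electrodes counted on days 5 7 9 12 and integrated as AUC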;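 on AC50: fit as a loss of signal meaning fewer network spikes than DMSO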
Summary of the method: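 Primary rat cortical neurons were seeded at 1.5 x 10^5 cells/well on PEI-coated 16-electrode MEA wells with laminin, exposed from plating day 0, compound renewed at DIV 5 and 9. Network spikes were recorded on days 5, 7, 9, 12 and summarized as trapezoidal AUC versus DMSO.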

[7] = CCTE_Shafer_MEA_dev_network_spike_peak: CCTE's Neural Network Formation Assay for Mean Number of Electrodes in Network Spike, Shafer Lab (AID 2284049);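 on AC50: fitted for loss of signal meaning fewer electrodes in network spikes than DMSO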
Summary of the method: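 Continuous 12-day exposure of rat cortical cultures, starting at plating, on MEA plates. Endpoint: electrodes participating in network-spike peaks, AUC across DIV 5–12, DMSO as negative control.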

[8] = CCTE_Shafer_MEA_dev_spike_duration_mean: CCTE's Neural Network Formation Assay for Mean Spike Duration, Shafer Lab (AID 2284051);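 further: mean network spike duration pooled as area under curve over DIV 5 to 12 recordings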;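 on AC50: potency for a decrease in mean network spike duration versus DMSO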
Summary of the method: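 Readout is the average length of network spikes, clustered firing across electrodes, summed over DIV 5, 7, 9 and 12 as area under the curve. Neurons from rat cortex developed networks on MEA plates under continuous 12-day exposure.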

[9] = CCTE_Shafer_MEA_dev_network_spike_duration_std: CCTE's Neural Network Formation Assay for Standard Deviation of Network Spike Duration, Shafer Lab (AID 2284052);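 further: area under curve of spike duration SD across recording days 5 to 12; hits are decreases in network spike duration SD versus DMSO vehicle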
Summary of the method: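 Read-out is the trapezoidal area-under-the-curve across recordings made on days 5, 7, 9 and 12, fitted in the negative direction against DMSO baseline. Neurons were primary rat cortical cells treated from day 0, with treatment renewed at each feed.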

[10] = CCTE_Shafer_MEA_dev_per_network_spike_spike_number_mean: CCTE's Neural Network Formation Assay for Mean Number of Spikes in a Network Spike, Shafer Lab (AID 2284053);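 on AC50: fitted as decrease in spikes per network spike relative to DMSO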
Summary of the method: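 Continuous twelve-day exposure of developing rat cortical networks grown over 16 microelectrodes per well; spontaneous firing is captured at four time points, and the per-network-spike spike number is integrated over development by trapezoidal AUC.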

[11] = CCTE_Shafer_MEA_dev_AB: CCTE's Alamar Blue Assay for Cytotoxicity in the Neural Network Formation Assay, Shafer Lab (AID 2284083; active means hit-call score of the fitted dose curve at least 0.9, where 1 is the maximum;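 further: resazurin reduction fluorescence as viability of cultured neurons; twelve days of exposure from plating with re-dosing on DIV 5 and 9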)
Summary of the method: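 Fluorescent resazurin reduction serves as the viability read-out, with DMSO as negative control and baseline. Cells were primary rat cortical neurons grown on MEA plates and dosed from day 0 to day 12, treatment renewed on DIV 5 and 9.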

[12] = CCTE_Shafer_MEA_dev_mutual_information_norm: CCTE's Neural Network Formation Assay for Mutual Information Normalization, Shafer Lab (AID 2284091);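 on AC50: mutual information between electrodes summarised as area under curve across four recording days; potency is for a decrease in mutual information relative to DMSO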
Summary of the method: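 Rat cortical cultures, 48-well MEA, continuous exposure DIV 0–12 with full media/compound change DIV 5 and 9. Readout: inter-electrode mutual information, AxIS adaptive spike detection; AUC across DIV 5/7/9/12 recordings; DMSO baseline, negative fitting direction.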

[13] = CCTE_Shafer_MEA_dev_correlation_coefficient_mean: CCTE's Neural Network Formation Assay for Mean Correlation Coefficient, Shafer Lab (AID 2284093);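 on AC50: well mean pairwise spike train correlation integrated as AUC over recording days 5 to 12; potency fitted for loss of correlation relative to DMSO vehicle wells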
Summary of the method: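 Read-out: well-mean correlation coefficient of spike trains between electrode pairs, collapsed over four recording days as trapezoidal area-under-the-curve. Developing rat cortical neuron networks grown on MEAs received test chemical continuously from plating.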

DIO2 (gene 1734) = experiment: CCTE_GLTED_hDIO2: CCTE's human Deiodinase 2 (DIO2) Inhibition Assay, Great Lakes Toxicology and Ecology Division (GLTED) Lab (AID 2284050; active means hit-call score of the fitted dose curve at least 0.9, where 1 is the maximum)
Summary of the method: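 hDIO2 enzyme + test chem, 3 h → free iodide from substrate; step 2: Sandell-Kolthoff (Ce IV reduction by As, iodide-catalysed), spectrophotometric read. Triplicate plates; DMSO = baseline.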

[14] = CCTE_Shafer_MEA_dev_LDH: CCTE's Lactate Dehydrogenase Assay for Cytotoxicity in the Neural Network Formation Assay, Shafer Lab (AID 2284068; active means hit-call score of the fitted dose curve at least 0.9, where 1 is the maximum;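 further: exposure for twelve days from plating with re-dosing on DIV 5 and 9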)
Summary of the method: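 Cytotoxicity companion to network-formation recordings: rat cortical neurons received compound over 12 days of development, re-dosed at DIV 5 and 9 feeds. Viability was inferred from LDH enzyme activity relative to DMSO.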

[15] = UKN2_HCS_IMR90_neural_migration: University of Konstanz (UKN) Leist Lab Neural Crest Cell Migration Assay in human induced IMR90 Pluripotent Stem Cells (UKN2) (AID 2284204); conditions: actives raise or lower the signal
Summary of the method: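 iPSC-derived IMR90 neural crest cells on PLO/laminin/fibronectin were seeded around silicone stoppers; after stopper removal, migration in N2-S medium with EGF and FGF ran 24 h before 24 h chemical exposure. Calcein-AM/Hoechst high-content imaging; bidirectional fit versus DMSO.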

[16] = UKN4_HCS_LUHMES_neurite_outgrowth: University of Konstanz (UKN) Leist Lab Neurite Outgrowth Assay in human LUHMES cells (UKN4) (AID 2284206); conditions: actives raise or lower the signal
Summary of the method: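 Day 0 switch to differentiation medium; day 2 replate (30000 cells/well) without cAMP and GDNF; compounds added 30 min–2 h later. At 23.5 h, 30 min calcein-AM/H-33342 live stain, then imaging.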

[17] = IUF_NPC1b_proliferation_BrdU_72hr: Leibniz Research Institute for Environmental Medicine (IUF) 72-hour Neural Progenitor Cell Bromodeoxyuridine (BrdU) Proliferation Assay (NPC1b) (AID 2284207)
Summary of the method: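 hNPC spheres (primary, GW 16-19 fetal cortex), single sphere/well, EGF+FGF medium; 72 h compound, no renewal; BrdU pulse last 16 h; luminescent ELISA; activity vs DMSO baseline; growth-factor withdrawal as positive control.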

[18] = UKN5_HCS_SBAD2_cell_viability: Viability Assessment in the University of Konstanz (UKN) Leist Lab Neurite Outgrowth Assay in human iPSC-derived immature Dorsal Root Ganglia Neurons (UKN5) (AID 2284056)
Summary of the method: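 iPSC-derived immature peripheral neurons (SBAD2) seeded on Matrigel with CHIR99021, SU5402 and DAPT, dosed 1 h later for 24 h. Viability from Hoechst H-33342 and calcein-AM live staining, high-content imaging; bidirectional fit versus DMSO.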

[19] = UKN5_HCS_SBAD2_neurite_outgrowth: University of Konstanz (UKN) Leist Lab Neurite Outgrowth Assay in human iPSC-derived immature Dorsal Root Ganglia Neurons (UKN5) (AID 2284070); conditions: actives raise or lower the signal
Summary of the method: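 Read-out: calcein-AM-stained neurite area by high-content imaging, Hoechst H-33342 for viability, after 24 h exposure of iPSC-derived immature dorsal root ganglia neurons. Activity fitted in both directions relative to DMSO baseline.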

Measured: AC50

CC(O)CO (stereo unspecified)
not listed: DIO2 (gene 1734) | [14] | [15] | [16] | [17] | [18] | [19]
inactive: all other assays above

CC(C)(C)c1ccc(O)c(C(C)(C)C)c1
active: DIO2 (gene 1734) 159 µM

Cc1oc(-c2ccccc2)nc1CCOc1ccc(C[C@H](Nc2ccccc2C(=O)c2ccccc2)C(=O)O)cc1
active: DIO2 (gene 1734) 46.1 µM

NC(=O)N(O)[C@@H]1C=C[C@H](Oc2cccc(Oc3ccc(F)cc3)c2)C1
active: DIO2 (gene 1734) 36.5 µM

OCCC(F)(F)C(F)(F)C(F)(F)C(F)(F)C(F)(F)C(F)(F)F
not listed: [11] | DIO2 (gene 1734) | [14] | [15] | [16] | [17] | [18] | [19]
inactive: all other assays above

ClC1=C(Cl)C(Cl)(Cl)C(Cl)=C1Cl
active: DIO2 (gene 1734) 23.9 µM

CC#C[C@]1(O)CC[C@H]2[C@@H]3CCC4=CC(=O)CCC4=C3[C@@H](c3ccc(N(C)C)cc3)C[C@@]21C
active: [1] 2.8 µM and 15 µM | [2] 4.01 µM and 5.66 µM | [3] 2.98 µM | [4] 2.69 µM | [6] 8.75 µM | [7] 2.53 µM and 22.2 µM | [8] 4.55 µM and 21.8 µM | [9] 8.66 µM | [10] 1.38 µM and 15 µM | [14] 16.4 µM and 25.1 µM | [11] 16.5 µM and 25.4 µM | [12] 1.07 µM and 11.7 µM | [13] 6.26 µM and 22.2 µM | [15] 9.67 µM and 5.64 µM | [16] 10 µM | [17] 5 µM
inactive: [3] | [4] | [5] | [6] | [9]

CCC(=C(c1ccc(O)cc1)c1ccc(OCCN(C)C)cc1)c1ccccc1
active: DIO2 (gene 1734) 35.2 µM

c1ccc2c(c1)ccc1ccccc12
not listed: DIO2 (gene 1734) | [15] | [16] | [17] | [18] | [19]
inactive: all other assays above

CC1=C(/C=C/C(C)=C/C=C/C(C)=C/C(=O)O)C(C)(C)CCC1
active: [4] 3.54 µM | [5] 0.319 µM | [6] 7.99 µM | [7] 24.1 µM | DIO2 (gene 1734) 60.4 µM | [8] 10.1 µM | [9] 2.98 µM | [14] 19 µM | [12] 7.47 µM | [13] 23.4 µM | [15] 5.77 µM | [16] 29.8 µM | [17] 1.67 µM
inactive: [2] | [3] | [10] | [18] | [19] | [11]

CCCCCCCCCCCCCC[N+](C)(C)C
active: DIO2 (gene 1734) 24.7 µM

CC(=O)NC1(c2cccc(F)c2)CCN(CC[C@@]2(c3ccc(Cl)c(Cl)c3)CN(c3ccccc3)C(=O)CO2)CC1
active: DIO2 (gene 1734) 82.6 µM
